According to PubChem BioAssay AID1792 (The Scripps Research Institute Molecular Screening Center, 2009):
In all, about 16,000 compounds went through this assay and about 130 (0.81%) were called active. Cut-off read from the data, not from the text of the source: active = inhibition above about 75%; inactive = the rest. This excerpt belongs to a sample that is enriched for actives.

target: NADPH oxidase 1 (Homo sapiens) (UniProt Q9Y5S8); test: inhibitors of human NADPH oxidase 1 (Nox1) (AID 1792); settings: HT29 cells, luminol chemiluminescence ROS; at 6.7 µM; stronger effect = higher value
Sequence (Q9Y5S8 whole entry, looked up): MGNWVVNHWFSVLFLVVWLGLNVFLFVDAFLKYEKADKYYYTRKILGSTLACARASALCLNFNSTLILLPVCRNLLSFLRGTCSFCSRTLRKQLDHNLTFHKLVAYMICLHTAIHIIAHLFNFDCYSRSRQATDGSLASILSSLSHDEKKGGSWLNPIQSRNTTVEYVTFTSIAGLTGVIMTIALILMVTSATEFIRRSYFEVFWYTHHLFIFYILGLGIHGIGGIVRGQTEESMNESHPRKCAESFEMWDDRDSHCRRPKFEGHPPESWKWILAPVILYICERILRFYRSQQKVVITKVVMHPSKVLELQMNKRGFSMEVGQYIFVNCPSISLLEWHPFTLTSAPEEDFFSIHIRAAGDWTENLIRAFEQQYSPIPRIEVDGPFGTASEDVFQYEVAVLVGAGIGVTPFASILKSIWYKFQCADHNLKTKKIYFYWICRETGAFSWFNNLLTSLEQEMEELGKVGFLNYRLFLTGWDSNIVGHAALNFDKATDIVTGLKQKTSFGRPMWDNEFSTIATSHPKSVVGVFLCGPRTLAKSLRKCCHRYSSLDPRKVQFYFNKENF

| Structure (SMILES) | inhibition |
| --- | --- |
| CSc1n[nH]c(=O)n1-c1cccc(C(F)(F)F)c1 | -36.5% (inactive) |
| Cc1nn2c(=O)c3c4c(sc3nc2[nH]c1=O)CCCC4 | -87% (inactive) |
| Cc1nn(C)c(C)c1Sc1nccc(-c2cccnc2)n1 | 17.5% (inactive) |
| CCOC(=O)N1CCN(CC(O)COc2ccc(OC(F)(F)F)cc2)CC1 (stereo not given) | -47.2% (inactive) |
| O=C1CCC(=O)N(c2ccccc2)N1 | 5.82% (inactive) |
| COc1ccc(COCC(O)CN2CCC(C(N)=O)CC2)cc1 (stereo not given) | -52.2% (inactive) |
| O=C(NC(=S)Nc1nc(-c2ccc(Cl)cc2)cs1)C1CC1 | -57.1% (inactive) |
| O=C(N[C@@H](Cc1ccc(O)cc1)C(=O)O)OCc1ccccc1 | -6.06% (inactive) |
| Cc1nnsc1C(=O)N/N=C/c1ccccc1Cl | 26.6% (inactive) |
| COC(=O)c1cccc(CSc2ncccc2C(=O)O)c1 | -48.1% (inactive) |
| COc1ccc(-c2nnc(SCC(O)C(F)(F)F)n2-c2cccc(OC)c2)cc1 (stereo not given) | -65.7% (inactive) |
| O=C1NCCN1CCNS(=O)(=O)c1cc(Cl)sc1Cl | 14.5% (inactive) |
| O=C1C(Nc2ccccc2)=CC(c2ccc([N+](=O)[O-])cc2)N1c1ccccc1 (stereo not given) | -5.43% (inactive) |
| CC1(C)C=Cc2cc(-c3noc(-c4ccccc4)n3)ccc2O1 | -38.9% (inactive) |
| N#CCCN(CCc1ccccn1)S(=O)(=O)c1ccc2c(c1)CCO2 | 35.1% (inactive) |
| O=C(O)c1ncoc1-c1cccc(Cl)c1 | -52.4% (inactive) |
| Cc1ccc(CC(=O)c2cccnc2)cc1 | 13.9% (inactive) |
| Cc1ccc(S(=O)(=O)NNC(=S)NC(C)(C)C)cc1 | -24.1% (inactive) |
| COc1cc(-c2n[nH]c(=S)n2Cc2ccccc2)cc(OC)c1OC | -31.5% (inactive) |
| CSc1ccc(C(F)(F)F)cc1NC(=S)Nc1ccccc1 | -18% (inactive) |
| NNC(=O)CC1C(=O)NCCN1Cc1c(Cl)cccc1Cl (stereo not given) | 14.9% (inactive) |
| CC(=O)Nc1ccc(F)cc1F | -7.89% (inactive) |
| CN(C)NC(=O)c1csnc1-c1c(Cl)cccc1Cl | -20.2% (inactive) |
| Clc1ccc(CO/N=C/c2nc3ccccc3s2)cc1 | -46.7% (inactive) |
| CCOC(=O)/C(C#N)=C/c1ccc(-c2nccs2)cc1C(C)(C)C | 8.33% (inactive) |

| Structure (SMILES) | inhibition |
| --- | --- |
| O=C1C(Cl)=C(Oc2cc(Cl)c(Cl)cc2Cl)C(=O)c2ccccc21 | 64% (inactive) |
| Cc1ccc(C(=O)N2CCN(c3cccc4[nH]ccc34)CC2)cc1 | 76% (active) |
| CN(C)CCC(O)c1ccc2c(c1)OCCCCO2 (stereo not given) | -25.5% (inactive) |
| Cc1ccc(CSC(=N)N)cc1 | -35.4% (inactive) |
| N#C/C(=C\N1CCc2ccccc21)S(=O)(=O)c1ccc(C(F)(F)F)cn1 | -30.5% (inactive) |
| CCOC1=NC(C(F)(F)F)(C(F)(F)F)N=C(N2CCOCC2)O1 | -12.7% (inactive) |
| O=[N+]([O-])c1ccc(CSc2nc3cc(Cl)c(F)cc3[nH]2)cc1 | 10.8% (inactive) |
| CCOC(=O)c1sc2ccccc2c1N | -25.5% (inactive) |
| CSc1sc(NC(=O)N2CCOCC2)c(-c2ccc(Cl)cc2)c1C#N | 17.4% (inactive) |
| COc1ccc(OC)c(CCCc2cc(OC)ccc2OC)c1 | -22.8% (inactive) |
| Cc1ccc2sc(NC(=O)NC(=O)c3c(Cl)cccc3Cl)nc2c1 | -14.9% (inactive) |
| N#C/C(=C\c1sccc1Oc1ccccc1)S(=O)(=O)c1ccc(C(F)(F)F)cn1 | -16.5% (inactive) |
| CN1CCCCC(C2=C(Cl)C(=O)CCC2)C1=O (stereo not given) | -2.08% (inactive) |
| COc1ccc(NC(=O)C2CC(C)=C(C)CC2C(=O)O)c(N2CCOCC2)n1 (stereo not given) | -11.6% (inactive) |
| CC1(C)c2ccccc2-n2c1cc(O)c(-c1ccccc1)c2=O | -50% (inactive) |
| CC1(C)CC(=O)c2c(NCc3ccco3)sc(C#N)c2C1 | -14.6% (inactive) |
| O=C(O)CC(CC(=O)O)c1ccc(C(F)(F)F)cc1 | -30.4% (inactive) |
| O=C(O)CC(CC(=O)Oc1ccccc1N1CCCCC1)c1ccccc1 (stereo not given) | -24.8% (inactive) |
| CCOC(=O)c1sc(SC)c(-c2ccccc2)c1N | 0% (inactive) |
| N#Cc1cn(-c2cccc(C(F)(F)F)c2)c(=O)n(Cc2ccc(Cl)cc2)c1=O | 11.4% (inactive) |
| O=C(NNc1ccc(C(F)(F)F)cn1)c1ccccc1Cl | 40.9% (inactive) |
| CS(=O)(=NC(=O)c1cc2ccccc2o1)c1ccc(Cl)cc1 (stereo not given) | 3.12% (inactive) |
| O=C(Cn1c(=Nc2ccc(F)cc2)oc2ccccc2c1=O)c1ccccc1 | -0.92% (inactive) |
| O=[N+]([O-])c1ccc(N2CCOCC2)cc1 | 23.6% (inactive) |
| CC(OC(=O)c1cccc(Cl)c1)c1ccc[n+](C)c1 (stereo not given) | -47.2% (inactive) |

| Structure (SMILES) | inhibition |
| --- | --- |
| CSc1nsc(SC)c1C(=O)Nc1cc(C(F)(F)F)cc(C(F)(F)F)c1 | -44% (inactive) |
| Nc1c(-c2nnc(SCC(=O)c3ccccc3)o2)cnn1-c1ccccc1 | 26.2% (inactive) |
| CC(C)c1ccc(N2C(=O)/C(=C\c3ccc(-c4ccc([N+](=O)[O-])cc4)o3)SC2=S)cc1 | -23.7% (inactive) |
| Cn1c(=O)c(/C(N)=N/OC(=O)c2ccccc2Cl)cn(-c2ccccc2)c1=O | -28.3% (inactive) |
| Cc1cc(C(=O)NNC(=O)c2cc(C)n(C(C)(C)C)n2)no1 | -45.9% (inactive) |
| Cc1ncn2cc(-c3ccc(Cl)cc3Cl)[nH]c(=O)c12 | -12% (inactive) |
| CSc1nnc(SC)n1CCNC(=O)Nc1cccc(Cl)c1 | -65% (inactive) |
| COC(=O)c1cc(OC)c(OC)cc1NS(=O)(=O)c1ccsc1C(=O)OC | -24.8% (inactive) |
| Cc1ccc(S(=O)(=O)N/N=C/c2ccc(O)cc2O)cc1 | -34.9% (inactive) |
| CCCCOC(=O)c1ccc(-c2ccccn2)s1 | -10.4% (inactive) |
| O=C(NCc1ccc2c(c1)OCO2)c1cccc2c1OCCCO2 | -22.4% (inactive) |
| CC(=O)Nc1cccc(-n2nnc(SCC(=O)c3cc(-c4ccccc4)no3)n2)c1 | -33.7% (inactive) |
| COC(OC)c1ccnc(SCC(=O)Nc2ccc(C(C)C)cc2)n1 | -5.58% (inactive) |
| NNC(=O)c1csc(COc2ccc(C3SCCS3)cc2)n1 | 4.76% (inactive) |
| O=c1c(-c2nc(-c3ccc(C(F)(F)F)cc3)no2)cnc2n1CCS2 | -4.83% (inactive) |
| Oc1c(Cl)c(Cl)c(Cl)c2ccccc12 | -9.97% (inactive) |
| Cc1oc(-c2ccc(Cl)cc2)cc1C(=O)N1CCN(Cc2ccccc2)CC1 | -19.5% (inactive) |
| CC1(C)C2CC[C@](C)(C2)C1NC(=O)c1c(Cl)cccc1Cl (stereo not given in full) | -15.2% (inactive) |
| Cc1cc(C(=O)NCCNS(=O)(=O)c2ccc(Cl)cc2)c(C)o1 | 2.68% (inactive) |
| N/C(=N/OC(=O)NC(=O)c1c(Cl)cccc1Cl)c1ccc(F)cc1F | -11.4% (inactive) |
| O=C(O)c1cc(=O)[nH]c2c(Cl)cc(Cl)cc12 | -17.9% (inactive) |
| COc1ccccc1C1CCN(c2ccc([N+](=O)[O-])cn2)CC1 | 18% (inactive) |
| N#CCc1ccc(NC(=O)c2ccccc2C(=O)Nc2ccc(CC#N)cc2)cc1 | -21.7% (inactive) |
| N#Cc1nccnc1N1CCN(C(=O)c2ccccc2)CC1 | -2.33% (inactive) |
| O=C1c2ccccc2O[C@@H](c2ccccc2)[C@@H]1NC1CCCCC1 | -19.7% (inactive) |

| Structure (SMILES) | inhibition |
| --- | --- |
| COC(=O)c1sccc1-c1ccc(/C(C)=N/NC(N)=O)o1 | -53.5% (inactive) |
| COc1ccc2c(OC(C)=O)coc2c1 | -103% (inactive) |
| CC(C)n1c(SCC(=O)c2cccc([N+](=O)[O-])c2)nc2cc(C(F)(F)F)ccc21 | 4.76% (inactive) |
| O=C(Nc1ccc(C(F)(F)F)cc1)Nc1ccccc1C(=O)O | -32.5% (inactive) |
| OC(c1ccncc1)c1c[nH]c2ccccc12 (stereo not given) | -46.2% (inactive) |
| O=C(c1ccccc1I)c1c[nH]c2ccccc12 | 13.6% (inactive) |
| Clc1ccc(-c2csc(N/N=C\c3ccn[nH]3)n2)cc1 | 19% (inactive) |
| N/C(CC(=O)Nc1ccc(F)c(Cl)c1)=N\O | 8.11% (inactive) |
| O=C(CSC1=NCCc2ccccc21)Nc1ccc(F)cc1F | 0% (inactive) |
| O=C(Nc1ccccc1C(F)(F)F)N1CCCC1c1cccnc1 (stereo not given) | -8.11% (inactive) |
| FC(F)(F)c1cnc(NN=C2CCSCC2)c(Cl)c1 | -21.6% (inactive) |
| CC(=O)Nc1ccc(NC(=O)c2cc(C)ccc2[N+](=O)[O-])c(C)c1 | -28.7% (inactive) |
| CC(C)(C)c1ccc(NC(=O)c2ccco2)c(NC(=O)C(Cl)(Cl)Cl)c1 | 6.12% (inactive) |
| O=C(Nc1ccccc1)N1CCN(Cc2ccccc2)CC1 | -18.5% (inactive) |
| Cn1cnnc1SCC(=O)Nc1cc(C(F)(F)F)cc(C(F)(F)F)c1 | -26.6% (inactive) |
| Cc1c(S(=O)(=O)c2ccc(Cl)cc2)csc1C(=O)Nc1ccc2c(c1)OCCO2 | -34.3% (inactive) |
| COc1ccc(/C(C)=N/Nc2c([N+](=O)[O-])cc(C(F)(F)F)cc2[N+](=O)[O-])cc1CC#N | -38.4% (inactive) |
| CCCCNc1nc(N)ns1 | -43% (inactive) |
| N/C(=N\OS(=O)(=O)c1ccc(C(F)(F)F)cc1)C1CSCCS1 (stereo not given) | -14.1% (inactive) |
| CC(C)CC(NC(=O)OC(C)(C)C)C(=O)OCc1ccc(CC(=O)O)cc1 (stereo not given) | -5% (inactive) |
| CN([C@H]1CCN2CCc3ccccc3C2C1)S(C)(=O)=O (stereo not given in full) | -68.5% (inactive) |
| COc1ccc(OCCC(=O)NNC(=S)Nc2cc(Cl)ccc2Cl)cc1 | -22.8% (inactive) |
| O=S(=O)(Oc1ccc(C2SCCS2)cc1)c1ccc(Br)cc1 | 10.3% (inactive) |
| O=C(O)C1CCC1C(=O)Nc1nnc(C2CC2)s1 (stereo not given) | 12% (inactive) |
| CSc1ccc(Br)cc1 | -59.5% (inactive) |
